Compounds with a hit are over-represented: about 4.6% of the library has one in this group of screens.
D1 agonist: agonists of human D1 dopamine receptor. P21728. HEK293 T-REx D1 cells, calcium flux, agonist mode. activation, % at 2 µM. 360,000 tested, 1% active. AID 504660; further: 0% is about no effect
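Tetracycline-induced HEK293 TREx D1 cells, force-coupled to calcium signalling, were dye-loaded with a no-wash calcium kit. Compound was pin-added after a 10 s baseline. Fluorescence was read kinetically at 1 cycle/s for 180 s, with calcium rises flagged as agonism.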
D1 PAM: human D1 dopamine receptor positive modulation; 360,000 tested, 0.036% active; P21728; HEK293 TREx D1 cells, calcium flux, dopamine EC20 potentiation; AID 504651; potentiation, % at 10 µM; in the data active means potentiation above about 30%; further: 0% is about no effect
D1 antagonist: blocks dopamine activation of the human D1 receptor | P21728 | HEK293 TREx D1 cells, calcium flux, dopamine EC80; stronger effect = lower value | activity change, negative = inhibition, % at 10 µM | 360,000 tested, 3.2% active | AID 504652; in the data active means activity change below about -30%; further: on the % scale 0 is the no-effect control and ±100 the full control effect
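Kinetic fluorescence of a calcium dye serves as the read-out. D1-expressing Hek293 Trex cells, induced overnight at 30 C, are exposed to compound for 180 s before an EC80 dopamine addition, then read 180 s further.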
TRHR agonist: agonists of human TRH receptor; activation, % at 2 µM; TRHR cells, calcium flux fluo-8, FDSS agonist mode; P34981; 360,000 tested, 0.18% active; further: 0% is about no effect
Target sequence (P34981 whole entry, looked up): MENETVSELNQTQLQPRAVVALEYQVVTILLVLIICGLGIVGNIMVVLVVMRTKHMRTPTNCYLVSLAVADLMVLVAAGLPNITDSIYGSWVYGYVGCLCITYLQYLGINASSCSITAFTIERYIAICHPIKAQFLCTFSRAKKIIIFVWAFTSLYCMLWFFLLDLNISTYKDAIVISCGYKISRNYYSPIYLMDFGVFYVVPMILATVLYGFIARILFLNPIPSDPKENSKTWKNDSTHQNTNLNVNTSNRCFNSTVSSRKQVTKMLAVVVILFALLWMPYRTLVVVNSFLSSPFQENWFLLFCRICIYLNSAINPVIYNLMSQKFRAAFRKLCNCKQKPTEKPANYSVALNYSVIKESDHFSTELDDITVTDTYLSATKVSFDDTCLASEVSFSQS
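In this calcium-flux screen, cells bearing human TRHR are dye-loaded with fluo-8, baselined for 10 cycles, then exposed to library compounds; positive kinetic calcium responses during the agonist phase mark hits, with TRH as control.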
TRHR enhancer: TRH receptor (human) allosteric enhancement; P34981; TRHR cells, fluo-8 calcium fluorescence, EC20 TRH enhancement; enhancement, % at 2 µM; 360,000 tested, 0.66% active; in the data active means enhancement above about 30%; further: 0% is about no effect
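Enhancer read-out: after compound pinning and an initial kinetic agonist-mode read, an EC20 of TRH (10 nM final) was injected and fluo-8 calcium signal (Ex 480/Em 530) followed at 1 s/cycle for 100 cycles in TRHR-expressing cells.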
Starred values were filed as active, the others as inactive; / = no result given. Unless noted, no stated cut-off is given here; in the data, active means activation above about 30%; inactive means the rest.

SMILES	D1 agonist	D1 PAM	D1 antagonist	TRHR agonist	TRHR enhancer
COc1ccc(-c2cn3nc(N4CCC(C(=O)Nc5ccccc5OC)CC4)sc3n2)cc1	4	-3	-9	0	-3
CC1CCN(c2nc(-c3ccccc3O)nc3ccccc23)CC1	3	-8	11	0	1
Cc1cc(C)nc(Nc2n[nH]c(COc3ccc(Cl)cc3)n2)n1	34*	-2	20	2	-3
COc1ccc(CN(C(=O)c2nsc(Cl)c2Cl)C(C(=O)NC2CCCC2)c2ccc(C)cc2)cc1 (stereo unspecified)	6	-12	-10	0	37*
Cc1cc(C)c2nc(SC(C)C(=O)NCC(=O)Nc3ccc(F)c(F)c3F)cc(C)c2c1 (stereo unspecified)	3	27	-7	-2	-5
CCOc1ccc(NS(=O)(=O)c2ccc(C(=O)NCC(c3ccco3)N3CCCC3)cc2)cc1 (stereo unspecified)	54*	/	32	4	6
Cc1cc(C)c(NC(=O)Cn2c(=O)n(CCC(C)C)c(=O)c3cccnc32)c(C)c1	2	-3	1	1	14
N#Cc1cc(N)ccc1Sc1ccccc1	5	-4	-10	0	0
Cc1c(C(=O)Nc2ccc(S(=O)(=O)N(C)C3CCN(C)CC3)cc2)oc2ccccc12	32*	-6	-30	1	-2
COc1cccc(C(=O)NC2CCN(CC(=O)Nc3c(C)cc(C)cc3C)CC2)c1	0	-6	-13	-1	-2
COc1ccc(-c2nc(N3CCN(S(=O)(=O)c4ccc(F)cc4)CC3)c3ccccc3n2)cc1	5	3	-31*	-1	39*
Nn1c(Nc2ccccc2)nc2ccccc21	0	-5	-15	0	-7
CCCCCn1c(CCCNC(=O)c2cccc(C)c2)nc2ccccc21	4	2	17	1	8
CC(C)N=C(NC#N)SCc1ccccc1	2	-4	-47*	-1	-3
COc1cccc(C2=CC(c3ccc(N(C)C)cc3)n3nnnc3N2)c1 (stereo unspecified)	3	-12	-36*	1	0
CCN(CC)c1ccc(NC2=C(Cl)C(=O)c3ccccc3C2=O)cc1	1	-7	-39*	0	-18
O=C(NC1CCCC1)C1CCCN1S(=O)(=O)c1cccc2cccnc12 (stereo unspecified)	1	-5	-34*	0	-4
CC1=C(C(=O)Nc2ccc(Cl)cc2)C(C(C)C)n2nc(SCc3ccc(Cl)cc3)nc2N1 (stereo unspecified)	1	0	-7	1	8
Cc1ccc(C(=O)n2nc(C)c(S(=O)(=O)N3CCCCCC3)c2C)cc1	5	-2	-12	0	-4
CC(=O)Nc1ccc(Nc2ncnc3c2cnn3-c2ccc(C)cc2C)cc1	-2	-4	/	0	-9
CC(=O)CCC(=O)NC1CCCc2c1cnn2-c1ccc(C(C)(C)C)cc1 (stereo unspecified)	12	-3	-37*	0	2
CCOC(=O)c1c(C)[nH]c(C)c1S(=O)(=O)N1CCC(C(=O)N2CCN(c3ccc(Cl)cc3)CC2)CC1	0	4	-6	0	1
CCCS(=O)(=O)c1c(S(=O)(=O)CCC)c2cc(C(C)(C)C)ccn2c1C(=O)c1ccccc1	10	-2	-8	-1	-7
CCOC(=O)c1cc2c(C)n(-c3ccc(C)cc3)c(C)c2ccc1=O	10	-16	-58*	0	-1
Cc1cccc(C)c1NC(=O)c1oc2c(c1C)-c1nn(Cc3ccccc3)cc1CC2	0	3	-16	0	-1
SMILES	D1 agonist	D1 PAM	D1 antagonist	TRHR agonist	TRHR enhancer
CC1=C(C(=O)Nc2ccc(Cl)cc2)C(CC(C)C)n2nc(SCc3ccccc3C)nc2N1 (stereo unspecified)	2	-2	-3	1	1
S=C(NCCc1ccccc1)Nc1ccc(Cl)cc1Cl	13	-5	-33*	-1	-7
C#CCSc1ncc(-c2ccccc2)cn1	2	-3	-3	0	5
CC1C(=O)N2CCCc3cc(S(=O)(=O)Nc4ccccc4C(N)=O)cc1c32 (stereo unspecified)	2	-4	-5	0	32*
COC(=O)c1c(-c2cccs2)csc1NC(=O)c1ccc(Br)cc1	5	4	4	1	-8
CCOc1ccc(C2N(c3ccc(OC)cc3)C(=O)C3CCCN32)cc1OC (stereo unspecified)	1	/	5	0	-16
Cc1ccc(-n2c(C)nn(-c3ncc(C(F)(F)F)cc3Cl)c2=O)cc1	0	-5	-47*	0	-3
COc1cccc(NC(=S)N(CCC(C)C)C(C)c2ccncc2)c1 (stereo unspecified)	-1	-2	1	0	-2
CCN(CC)S(=O)(=O)c1cccc(C(=O)N/N=C2\CC(=O)CC(C)(C)C2)c1	4	-2	-18	3	-5
CCn1c(=O)n(CC)c2cc(N3CCCCC3)c(NC(=O)Nc3ccccc3Cl)cc21	0	-2	30	0	1
CC(C)(C)C(=O)NC1CC(=O)N(c2ccc3c(c2)OCCO3)C1 (stereo unspecified)	1	-3	/	-1	5
Cc1ccc(C)c(NC(=O)C(=O)NCCc2csc3nc(-c4ccccc4C)nn23)c1	7	5	64	1	10
Cc1cccc(OCc2ccc(-c3nc(C#N)c(NCCN(C)C)o3)o2)c1	102*	3	-18	-3	-7
Cc1cc(C)c2c(=O)cc(C(=O)Nc3sc4c(c3C(=O)NCc3ccccc3)CCCC4)oc2c1	-1	3	-86*	1	20
Nc1nc(SCC(=O)N2CCCC2)[nH]c(=O)c1-c1ccccc1	0	-2	5	0	0
Cc1ccc(-n2nnnc2-c2ccccc2)cc1	6	-3	-5	-2	-2
COc1cccc(N2CCN(CC(=O)Nc3ccc(S(=O)(=O)N4CCCCCC4)cc3)CC2)c1	2	-2	0	0	2
CC(CCc1ccccc1)NC(=O)C1CCCN(C(=O)c2cc3sccc3n2C)C1 (stereo unspecified)	1	-9	-39*	-2	-13
CCOC(=O)c1cc2sccc2n1CC(=O)Nc1ccc(OC)cc1OC	7	-3	-39*	0	20
Cc1ccc2c(nc3s/c(=C\c4ccc(-c5ccccc5C(=O)O)o4)c(=O)n32)c1C	191*	-3	-5	54*	9

Screens: PubChem, National Center for Advancing Translational Sciences (NCATS)
